Test results published in PubChem BioAssay (EPA / NIEHS).
Several values for one entry are separate records, joined by “and”; a condition that tells them apart may be missing. Equal entries are not always repeated. The source holds several records for some structures; these can differ, active in one and inactive in another. Activity calls are given as the source filed them. The calls were made as follows: active = hit-call score of the fitted dose curve at least 0.9, where 1 is the maximum; inactive = score below 0.9.

Read-out: Vascular cell adhesion molecule 1 (VCAM1), VCAM1 (gene 7412)
Assay: BSK_hDFCGF_VCAM1: BioMAP Diversity Plus: hDFCGF Assay for Vascular cell adhesion molecule 1 (VCAM1) Biomarker Activity (AID 2283065)
Details: primary human foreskin fibroblasts; actives raise or lower the signal
Description: BSK_hDFCGF is a cell-based, multiplexed-readout assay that uses foreskin fibroblast, a human skin primary cell, with measurements taken at 24 hours after chemical dosing in a 96-well plate.BSK_hDFCGF_VCAM1 is an assay component measured in the BSK_hDFCGF assay. It measures VCAM-1 antibody related to regulation of gene expression using ELISA technology.Data from the assay component BSK_hDFCGF_VCAM1 was analyzed into 1 assay endpoint. This assay endpoint, BSK_hDFCGF_VCAM1, was analyzed with bidirectional fitting relative to DMSO as the negative control and baseline of activity. Using a type of binding reporter, gain or loss-of-signal activity can be used to understand changes in the signaling as they relate to the gene VCAM1. Furthermore, this assay endpoint can be referred to as a primary readout, because this assay has produced multiple assay endpoints where this one serves a signaling function. To generalize the intended target to other relatable targets, this assay endpoint is annotated to the cell adhesion molecules intended target family, where the subfamily is Immunoglobulin CAM.
The levels of cell surface (or secreted, indicated by the prefix "s") biomarker endpoints were measured by ELISA. Overt cytotoxicity to cells in confluent adherent cultures (all systems other than the BT system) was assessed by measuring total protein levels using sulforhodamine B (SRB) staining in parallel cultures at the time of biomarker measurements, indicated as SRB endpoints. For proliferation assays for adherent cell types, individual cell types are cultured at sub-confluence and relative cell numbers quantified by SRB staining at time points optimized for each system (48 h: 3C and CASM3C systems; 72 h: BT and HDF3CGF systems; 96 h: SAg system). SRB was performed by staining cells with 0.1% SRB after fixation with 10% TCA and reading wells at 560 nm.Viability and proliferation of PBMC (T cells) was quantified by Alamar Blue reduction for the SAg and BT systems. For PBMC viability (referred to as PBMC Cytotoxicity within the assay endpoint names), cells were plated (75,000/well in a 96-well plate) and then chemical samples added for 1 h before addition of activators, SEB and TSST-1 (20 ng/mL final concentration each). Cells were incubated for 90 h. Then, Alamar Blue (20 uL/well) (Invitrogen, Cat DAL1100) was added for 6 h, and the plates were read with a fluorescence microplate reader at 546/580 nm (excitation/emission). For PBMC proliferation, cells were plated and activated as above but incubated for only 16 h prior to addition of Alamar Blue. Plates were read after 6 h.

SMILES	outcome	AC50
Cc1cc(CCC(=O)OCCOCCOCCOC(=O)CCc2cc(C)c(O)c(C(C)(C)C)c2)cc(C(C)(C)C)c1O	inactive	–
O=C1OC2(c3ccccc31)c1ccc(O)c(Br)c1Oc1c2ccc(O)c1Br	–	7.49 µM (active)
O=C(Nc1ccc2c(O)c(N=Nc3ccc(N=Nc4ccc(S(=O)(=O)O)cc4)cc3)c(S(=O)(=O)O)cc2c1)c1ccccc1	inactive	15.1 µM (active)
C=C(C)[C@H]1CC=C(C)C(=O)C1	inactive	–
CC1(C)CCC[C@]2(C)[C@H]3CCO[C@]3(C)CC[C@@H]12	–	38.1 µM (active) and 33.9 µM (active)
C=CC(C)(O)CCC=C(C)C (stereo not given)	inactive	–
Oc1c(Cl)cc(Cl)c(Cl)c1Cc1c(O)c(Cl)cc(Cl)c1Cl	–	2.22 µM (active)
c1ccc2cc(Nc3ccc(Nc4ccc5ccccc5c4)cc3)ccc2c1	inactive	–
CC(=O)c1c(C)c([N+](=O)[O-])c(C(C)(C)C)c([N+](=O)[O-])c1C	inactive	–
C1=CC2C3C=CC(C3)C2C1 (stereo not given)	inactive	–
Clc1cc(Cl)c(-c2c(Cl)c(Cl)cc(Cl)c2Cl)cc1Cl	–	14.5 µM (active)
CCN(CC)C(=O)N(CC)CC	inactive	–
COc1cc(Cl)c(OC)cc1N	inactive	–
CS(=O)(=O)c1ccc(C2=C(c3ccccc3)C(=O)OC2)cc1	inactive	–
O=C1OC[C@H](Cc2cccc(O)c2)[C@H]1Cc1cccc(O)c1	inactive	–
CCOC(=O)C(C#N)=C(c1ccccc1)c1ccccc1	inactive	14.6 µM (active)
CC(C=O)Cc1ccc(C(C)(C)C)cc1 (stereo not given)	inactive	–
COc1ccc(CCN2CCC(Nc3nc4ccccc4n3Cc3ccc(F)cc3)CC2)cc1	inactive	–
CN(c1nccc(=O)[nH]1)C1CCN(c2nc3ccccc3n2Cc2ccc(F)cc2)CC1	inactive	–

SMILES	outcome	AC50
CN(C)C(=S)SC(=S)N(C)C	–	31.2 µM (active)
CCCCCCCCCCCCCCCC(=O)OC/C=C(C)/C=C/C=C(C)/C=C/C1=C(C)CCCC1(C)C	inactive	–
O=C1c2ccccc2C(=O)c2c(O)ccc(O)c21	inactive	–
CC(C)(C)CC(C)(C)c1ccc(OCCOCC[N+](C)(C)Cc2ccccc2)cc1	–	6.9 µM (active)
CC(CN=Cc1ccccc1O)N=Cc1ccccc1O (stereo not given)	inactive	–
CC(=O)Nc1ccc(C(=O)CCl)cc1	–	7.32 µM (active)
C=C(C)C(=O)OCCOCCOCCOCCOC(=O)C(=C)C	inactive	–
CSCCC=O	inactive	–
CCC(C)c1cc([N+](=O)[O-])cc([N+](=O)[O-])c1OC(=O)OC(C)C (stereo not given)	–	7.79 µM (active)
CCCCCCC(CO)CCCC (stereo not given)	–	32.5 µM (active) and 36.7 µM (active)
CS(=O)(=O)OCCCCOS(C)(=O)=O	inactive	–
CC(=O)C1(C)CC2=C(CCCC2(C)C)CC1C (stereo not given)	–	9.73 µM (active)
CC(C)(N=C=O)c1cccc(C(C)(C)N=C=O)c1	inactive	–
C=C(C)C(=O)OCCOCCOCCOC(=O)C(=C)C	inactive	–
CCCCN(CCCC)C(=O)N(CCCC)CCCC	–	9.04 µM (active)
C=C(C)C(=O)OCC(CC)(COC(=O)C(=C)C)COC(=O)C(=C)C	–	23.4 µM (active)
CCCCCC(C=O)=Cc1ccccc1	–	20 µM (active)
COc1ccc(OC)c(N=Nc2c(O)ccc3ccccc23)c1	–	1.42 µM (active)
CC1(C)C2=CCCC(C)(C)[C@]23CC[C@H]1C3	–	32.9 µM (active)
